Data from PubChem BioAssay (NCATS).
Records with an inconclusive call do not appear. Entries that show only a call come without a potency. Unmarked numbers belong to inactive results. Activity calls are given as the source filed them. Calls follow the shape of the dose curve; as a rule, active = well fitted inhibition curve with a large enough effect; inconclusive = small, poorly fitted or top-dose-only effect; inactive = no such curve, though single readings can be large or run the other way.

Tests used:
[1] = system: Zika virus NS2B-NS3 protease (unlinked complex); assay: Primary screen GU Rhodamine qHTS for Zika virus inhibitors: Unlinked NS2B-NS3 protease assay (AID 1347159); also: nearly all actives have a fitted effect of over 60% in size
Method in brief: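 Percent inhibition derives from the 15-min fluorescence change (ex 480, em 540 nm), normalized to no-enzyme and no-inhibitor wells. Reactions contained 25 nM NS2B-NS3 complex and 1.5 microM substrate in 10 mM Tris-HCl pH 8.0.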

[2] = system: Zika virus NS2B-NS3 protease (linked construct); assay: Primary screen NINDS Rhodamine qHTS for Zika virus inhibitors (AID 1347160); also: nearly all actives have a fitted effect of over 55% in size
Method in brief: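 In 10 mM Tris-HCl pH 8.0 containing 0.01% Tween 20, linked NS2B-NS3 protease (25 nM final) is exposed to test compounds for 15 min. Cleavage of 1.5 microM Rhodamine110 substrate is tracked by fluorescence over 15 min.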

| SMILES | Potency [1] | Potency [2] | activity change, negative = inhibition [1] |
| --- | --- | --- | --- |
| O=C(C[C@@H]1C(C(=O)O)=CO[C@@H](O[C@@H]2O[C@H](CO)[C@@H](O)[C@H](O)[C@H]2O)/C1=C\CO)OCCc1ccc(O)c(O)c1 | inactive | inactive |  |
| C=C(CCO)C(=O)OCC1OCC(OC(=O)C(=C)CCO[C@@H]2O[C@H](CO)[C@@H](O)[C@H](O)[C@H]2O)C(O)C1O (stereo partly specified) | inactive | inactive |  |
| C=C1C(=O)O[C@@H]2C[C@]3(C)[C@@H](CCC(C)=O)[C@@H]3C[C@H]12 | inactive | inactive |  |
| COc1ccnc2[nH]cc(C(=O)C(=O)N3CCN(C(=O)c4ccccc4)CC3C)c12 (stereo unspecified) | inactive | inactive |  |
| C=C[C@@]1(C)CCC2=C([C@H]1OC(C)=O)[C@H](OC(C)=O)CC1[C@](C)(C(=O)OC)CC[C@H](OC(C)=O)[C@]21C (stereo partly specified) | inactive | inactive |  |
| Cc1noc2c1-c1ccccc1C(c1ccc(Cl)cc1)=N[C@H]2CC(N)=O | inactive | inactive |  |
| C[C@@H]1O[C@@H](O[C@H]2[C@H](OC(=O)[C@]34CCC(C)(C)C[C@H]3C3=CCC5[C@@]6(C)C[C@@H](O)[C@@H](O[C@@H]7O[C@H](CO)[C@@H](O)[C@H](O)[C@H]7O)[C@@](C)(CO)C6[C@H](O)C[C@@]5(C)[C@]3(C)CC4)OC[C@H](O)[C@@H]2O)[C@H](O)[C@H](O[C@@H]2OC[C@](O)(CO)[C@H]2O)[C@H]1O[C@@H]1OC[C@@H](O)[C@H](O[C@H]2O[C@H](C)[C@@H](O)[C@H](O)[C@@H]2O)[C@H]1O (stereo partly specified) |  | inactive | 9.3% [at 19.1 µM] |
| CC1(O)CCC2C(C3C1CCC3(C)O)C2(C)C (stereo unspecified) | inactive | inactive |  |
